{"source": "paper PMC11062922", "about": "(Nature Chemical Biology, 2023)", "set-up_in_all_cases": "species or system human, MV4-11 + K-562 + COLO205 + SK-N-BE2 + OVCAR-8", "key": {"CDC42BPA": {"test_system": "CDC42BPA", "conditions": "read-out: apparent Kd, n = 1"}, "CDC42BPB": {"test_system": "CDC42BPB", "conditions": "read-out: apparent Kd, n = 1"}, "CDC42BPG": {"test_system": "CDC42BPG", "conditions": "read-out: apparent Kd; compound concentrations: 100 nM and 1000 nM (sheet 'Samples'), CATDS: 0.15429937992002599; n = 1"}, "PKN1": {"test_system": "PKN1", "conditions": "read-out: apparent Kd, n = 1"}, "PRKACA": {"test_system": "PRKACA", "conditions": "read-out: apparent Kd; compound concentrations: 100 nM and 1000 nM (sheet 'Samples'), CATDS: 0.135293982303474; n = 1"}, "PRKACB": {"test_system": "PRKACB", "conditions": "read-out: apparent Kd; compound concentrations: 100 nM and 1000 nM (sheet 'Samples'), CATDS: 0.11075307193468301; n = 1"}, "PRKG1": {"test_system": "PRKG1", "conditions": "read-out: apparent Kd, n = 1"}, "PRKX": {"test_system": "PRKX", "conditions": "read-out: apparent Kd, n = 1"}, "ROCK1": {"test_system": "ROCK1", "conditions": "read-out: apparent Kd; compound concentrations: 100 nM and 1000 nM (sheet 'Samples'), CATDS: 0.22662167781686399; n = 1"}, "ROCK2": {"test_system": "ROCK2", "conditions": "read-out: apparent Kd, n = 1"}, "CDC42": {"test_system": "CDC42", "conditions": "read-out: apparent Kd; compound concentrations: 100 nM and 1000 nM (sheet 'Samples'), CATDS: 1; n = 1"}, "CHEK1": {"test_system": "CHEK1", "conditions": "read-out: apparent Kd; compound concentrations:100 nM and 1000 nM (sheet 'Samples'); n = 1"}, "GSK3A": {"test_system": "GSK3A", "conditions": "read-out: apparent Kd; compound concentrations:100 nM and 1000 nM (sheet 'Samples'); n = 1"}, "LATS1": {"test_system": "LATS1", "conditions": "read-out: apparent Kd; compound concentrations:100 nM and 1000 nM (sheet 'Samples'); n = 1"}, "MELK": {"test_system": "MELK", "conditions": "read-out: apparent Kd; compound concentrations:100 nM and 1000 nM (sheet 'Samples'); n = 1"}, "PIM1": {"test_system": "PIM1", "conditions": "read-out: apparent Kd; compound concentrations:100 nM and 1000 nM (sheet 'Samples'); n = 1"}, "PKN2": {"test_system": "PKN2", "conditions": "read-out: apparent Kd; compound concentrations:100 nM and 1000 nM (sheet 'Samples'); n = 1"}, "PRKCA": {"test_system": "PRKCA", "conditions": "read-out: apparent Kd; compound concentrations:100 nM and 1000 nM (sheet 'Samples'); n = 1"}, "PRKCB": {"test_system": "PRKCB", "conditions": "read-out: apparent Kd; compound concentrations:100 nM and 1000 nM (sheet 'Samples'); n = 1"}, "PRKCD": {"test_system": "PRKCD", "conditions": "read-out: apparent Kd; compound concentrations:100 nM and 1000 nM (sheet 'Samples'); n = 1"}, "PRKCI": {"test_system": "PRKCI", "conditions": "read-out: apparent Kd; compound concentrations:100 nM and 1000 nM (sheet 'Samples'); n = 1"}, "PRKCZ": {"test_system": "PRKCZ", "conditions": "read-out: apparent Kd; compound concentrations:100 nM and 1000 nM (sheet 'Samples'); n = 1"}, "RPS6KA5": {"test_system": "RPS6KA5", "conditions": "read-out: apparent Kd; compound concentrations:100 nM and 1000 nM (sheet 'Samples'); n = 1"}, "RPS6KB1": {"test_system": "RPS6KB1", "conditions": "read-out: apparent Kd; compound concentrations:100 nM and 1000 nM (sheet 'Samples'); n = 1"}, "CAMKK2": {"test_system": "CAMKK2", "conditions": "read-out: apparent Kd; compound concentrations: 100 nM and 1000 nM (sheet 'Samples'), CATDS: 0.352133758471873; n = 1"}, "EGFR": {"test_system": "EGFR", "conditions": "read-out: apparent Kd; compound concentrations: 100 nM and 1000 nM (sheet 'Samples'), CATDS: 0.86194262245046105; n = 1"}, "CAMK4": {"test_system": "CAMK4", "conditions": "read-out: apparent Kd; compound concentrations:100 nM and 1000 nM (sheet 'Samples'); n = 1"}, "CDK2": {"test_system": "CDK2", "conditions": "read-out: apparent Kd; compound concentrations:100 nM and 1000 nM (sheet 'Samples'); n = 1"}, "CDK4": {"test_system": "CDK4", "conditions": "read-out: apparent Kd; compound concentrations:100 nM and 1000 nM (sheet 'Samples'); n = 1"}, "ILK": {"test_system": "ILK", "conditions": "read-out: apparent Kd; compound concentrations:100 nM and 1000 nM (sheet 'Samples'); n = 1"}, "OPA1": {"test_system": "OPA1", "conditions": "read-out: apparent Kd; compound concentrations:100 nM and 1000 nM (sheet 'Samples'); n = 1"}, "SMC4": {"test_system": "SMC4", "conditions": "read-out: apparent Kd; compound concentrations:100 nM and 1000 nM (sheet 'Samples'); n = 1"}, "VDAC3": {"test_system": "VDAC3", "conditions": "read-out: apparent Kd; compound concentrations:100 nM and 1000 nM (sheet 'Samples'); n = 1"}, "[1]": {"conditions": "compound concentrations:100 nM and 1000 nM (sheet 'Samples')"}}, "note": "Read-outs that look alike come from different tables or passages of the source."}
{"compound": "NCCCC(NC(=O)c1cc(Br)c(-c2ccnc3[nH]ccc23)s1)c1ccccc1.NCCCC(NC(=O)c1cc(Br)c(-c2ccnc3[nH]ccc23)s1)c1ccccc1.O=C(O)C(F)(F)F.O=C(O)C(F)(F)F", "note": "(stereo not shown) [GSK1287544A]", "values": [{"measurement": "potency estimated from few doses", "setting": "CDC42BPA; compound concentrations: 100 nM and 1000 nM (sheet 'Samples'), CATDS: 6.9468579457902302E-2", "result": 0.735, "unit": "µM"}, {"measurement": "potency estimated from few doses", "setting": "CDC42BPB; compound concentrations: 100 nM and 1000 nM (sheet 'Samples'), CATDS: 0.12045997656794601", "result": 0.111, "unit": "µM"}, {"measurement": "potency estimated from few doses", "setting": "CDC42BPG", "result": 0.065, "unit": "µM"}, {"measurement": "potency estimated from few doses", "setting": "PKN1; compound concentrations: 100 nM and 1000 nM (sheet 'Samples'), CATDS: 6.0218156247889197E-2", "result": 1.75, "unit": "µM"}, {"measurement": "potency estimated from few doses", "setting": "PRKACA", "result": 0.0853, "unit": "µM"}, {"measurement": "potency estimated from few doses", "setting": "PRKACB", "result": 0.137, "unit": "µM"}, {"measurement": "potency estimated from few doses", "setting": "PRKG1; compound concentrations: 100 nM and 1000 nM (sheet 'Samples'), CATDS: 7.6658344406139403E-2", "result": 0.465, "unit": "µM"}, {"measurement": "potency estimated from few doses", "setting": "PRKX; compound concentrations: 100 nM and 1000 nM (sheet 'Samples'), CATDS: 6.23454867877557E-2", "result": 1.37, "unit": "µM"}, {"measurement": "potency estimated from few doses", "setting": "ROCK1", "result": 0.0333, "unit": "µM"}, {"measurement": "potency estimated from few doses", "setting": "ROCK2; compound concentrations: 100 nM and 1000 nM (sheet 'Samples'), CATDS: 0.23262842536730999", "result": 0.0319, "unit": "µM"}]}
{"compound": "COC(=O)c1cccc(NC(=O)NCCNc2ccnc(Nc3ccc(F)cc3)n2)c1", "note": "[GSK1379883A]", "values": [{"measurement": "potency estimated from few doses", "setting": "CDC42", "result": 1.56, "unit": "µM"}]}
{"compound": "CCn1c(-c2nonc2N)nc2cncc(CNC3CCNCC3)c21", "note": "[SB-747651A]", "values": [{"measurement": "potency estimated from few doses", "setting": "CDC42BPA; [1]", "result": 1.74, "unit": "µM"}, {"measurement": "potency estimated from few doses", "setting": "CDC42BPB; [1]", "result": 1.9, "unit": "µM"}, {"measurement": "potency estimated from few doses", "setting": "CHEK1", "result": 2.16, "unit": "µM"}, {"measurement": "potency estimated from few doses", "setting": "GSK3A", "result": 1.1, "unit": "µM"}, {"measurement": "potency estimated from few doses", "setting": "LATS1", "result": 0.782, "unit": "µM"}, {"measurement": "potency estimated from few doses", "setting": "MELK", "result": 0.655, "unit": "µM"}, {"measurement": "potency estimated from few doses", "setting": "PIM1", "result": 1.12, "unit": "µM"}, {"measurement": "potency estimated from few doses", "setting": "PKN1; [1]", "result": 0.04, "unit": "µM"}, {"measurement": "potency estimated from few doses", "setting": "PKN2", "result": 0.0945, "unit": "µM"}, {"measurement": "potency estimated from few doses", "setting": "PRKCA", "result": 0.197, "unit": "µM"}, {"measurement": "potency estimated from few doses", "setting": "PRKCB", "result": 0.153, "unit": "µM"}, {"measurement": "potency estimated from few doses", "setting": "PRKCD", "result": 0.632, "unit": "µM"}, {"measurement": "potency estimated from few doses", "setting": "PRKCI", "result": 1.48, "unit": "µM"}, {"measurement": "potency estimated from few doses", "setting": "PRKCZ", "result": 2, "unit": "µM"}, {"measurement": "potency estimated from few doses", "setting": "PRKG1; [1]", "result": 0.702, "unit": "µM"}, {"measurement": "potency estimated from few doses", "setting": "PRKX; [1]", "result": 1.59, "unit": "µM"}, {"measurement": "potency estimated from few doses", "setting": "ROCK2; [1]", "result": 0.0362, "unit": "µM"}, {"measurement": "potency estimated from few doses", "setting": "RPS6KA5", "result": 0.0961, "unit": "µM"}, {"measurement": "potency estimated from few doses", "setting": "RPS6KB1", "result": 0.0222, "unit": "µM"}]}
{"compound": "CN(C)C(=O)O[C@H]1CN[C@H](C#Cc2cc3ncnc(Nc4ccc(OCc5cccc(F)c5)c(Cl)c4)c3s2)C1", "note": "[GSK182497A]", "values": [{"measurement": "potency estimated from few doses", "setting": "CAMKK2", "result": 2.01, "unit": "µM"}, {"measurement": "potency estimated from few doses", "setting": "EGFR", "result": 0.175, "unit": "µM"}]}
{"compound": "O=C(Nc1n[nH]c2nc(-c3nccs3)c(Br)cc12)C1CC1", "note": "[SB-742251]", "values": [{"measurement": "potency estimated from few doses", "setting": "CAMK4", "result": 1.8, "unit": "µM"}, {"measurement": "potency estimated from few doses", "setting": "CDK2", "result": 1.64, "unit": "µM"}, {"measurement": "potency estimated from few doses", "setting": "CDK4", "result": 1.48, "unit": "µM"}, {"measurement": "potency estimated from few doses", "setting": "GSK3A", "result": 0.873, "unit": "µM"}, {"measurement": "potency estimated from few doses", "setting": "ILK", "result": 2.01, "unit": "µM"}, {"measurement": "potency estimated from few doses", "setting": "OPA1", "result": 1.52, "unit": "µM"}, {"measurement": "potency estimated from few doses", "setting": "SMC4", "result": 1.95, "unit": "µM"}, {"measurement": "potency estimated from few doses", "setting": "VDAC3", "result": 2, "unit": "µM"}]}
